From PubChem
PI5P4K alpha inh: PI5P4K alpha (human) kinase inhibition; P48426; PI5P4Kalpha enzyme, ADP-Glo luminescence, 60 min; active compounds read low; max response, %; hit rate 1.2% among 330,000; AID 652105; active = max response of -50% or lower; inconclusive = between -30% and -50%; inactive = -30% or higher; also: value at the top dose of about 77 µM; % is scaled to controls: 0 for no effect and ±100 for the full control effect
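ADP-Glo luminescence end-point read after a 60 min room-temperature kinase reaction of PI5P4Kalpha plus substrate, initiated with ATP at 5 microM final. Buffer: 0.038 M HEPES pH 7.4, EGTA, 0.1% CHAPS, 5% DMSO.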
G9a block: blocks human histone lysine methyltransferase G9a. hit rate 8.8% among 350,000. Q96KQ7. AID 504332. Potency, µM (titrated, usually from 102 µM), inactives show top-dose activity, negative = inhibition, actives largely listed as inhibitors. G9a H3K9 monomethylation, AlphaScreen, 2 h; also: potency is read from the fitted curve at half-maximal effect; % is scaled to controls: 0 for no effect and ±100 for the full control effect; nearly all actives have a fitted effect of over 75% in size
Target sequence (Q96KQ7 913-1193 limits assumed): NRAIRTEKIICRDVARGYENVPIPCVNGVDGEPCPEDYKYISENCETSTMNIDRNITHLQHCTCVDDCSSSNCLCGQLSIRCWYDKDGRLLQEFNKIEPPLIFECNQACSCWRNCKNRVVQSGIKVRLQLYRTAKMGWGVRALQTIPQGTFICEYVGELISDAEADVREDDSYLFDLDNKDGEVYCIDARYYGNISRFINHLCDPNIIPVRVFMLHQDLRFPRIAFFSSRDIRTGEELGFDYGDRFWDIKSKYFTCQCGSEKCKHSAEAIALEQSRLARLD
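Readings reflect AlphaScreen signal from monomethyl-H3K9 antibody detection. HMT at 20 nM; substrate b-H3K9 500 nM; cofactor SAM 20 uM; 2 h RT reaction; compounds tested as titrations in qHTS with 15 min preincubation.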
PLK1 PBD inh: blocks phosphopeptide binding to human PLK1 polo-box domain; P53350; Plk1 PBD binding of FITC phosphopeptide, fluorescence polarization; Potency, µM, for inactives: max response, negative = inhibition, actives largely listed as inhibitors; hit rate 2.8% among 360,000; also: potency is read from the fitted curve at half-maximal effect; series mostly up to about 57 µM; % is scaled to controls: 0 for no effect and ±100 for the full control effect; nearly all actives have a fitted effect of over 65% in size
JMJD2A Tudor: blocks the human JMJD2A Tudor domain; AlphaScreen JMJD2A-Tudor / H3K4me3 peptide binding; AID 504339; Potency, µM (doses to about 114 µM), for inactives: at the top dose activity change, negative = inhibition, hits mostly inhibitors; hit rate 4.4% among 390,000; also: potency is read from the fitted curve at half-maximal effect; % is scaled to controls: 0 for no effect and ±100 for the full control effect; nearly all actives have a fitted effect of over 50% in size
BAZ2B inh: inhibitors of human BAZ2B bromodomain | AlphaScreen BAZ2B-H3K14Ac peptide displacement | Potency, µM (series often up to 114 µM), for inactives: top-dose activity change, negative = inhibition, hits mostly inhibitors | hit rate 4.4% among 360,000; also: potency is read from the fitted curve at half-maximal effect; % is scaled to controls: 0 for no effect and ±100 for the full control effect; nearly all actives have a fitted effect of over 60% in size
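Complex of BAZ2B and biotin-H3K14Ac (50 nM apiece) forms over 30 min at RT, then faces library compounds up to 110 uM for another 30 min; AlphaScreen beads added, 20 min dark incubation, luminescence read.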
HP1b binding inh: HP1-beta chromodomain-methylated histone interaction inhibition; AlphaScreen HP1-beta / biotin-H3K9me3 peptide binding; Potency, µM (series often up to 114 µM), for inactives: top-dose activity change, negative = inhibition, usual class: inhibitors; P83916; hit rate 0.56% among 390,000; also: potency is read from the fitted curve at half-maximal effect; nearly all actives have a fitted effect of over 70% in size
Target sequence (P83916 whole entry, looked up): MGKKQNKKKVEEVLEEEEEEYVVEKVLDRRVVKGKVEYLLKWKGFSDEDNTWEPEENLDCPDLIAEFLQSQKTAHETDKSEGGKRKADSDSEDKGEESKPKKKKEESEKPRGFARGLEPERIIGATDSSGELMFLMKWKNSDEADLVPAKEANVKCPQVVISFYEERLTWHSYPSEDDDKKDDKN
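AlphaScreen: HP1-beta (50 nM) preformed 30 min with biotin-H3(1-18)K9me3 peptide (50 nM) in PBS pH 7.4, 0.01% Tween-20. Compound added for 30 min at RT, then streptavidin donor/nickel chelate acceptor beads (10 ug/mL) for 30 min.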
* = called active by the depositor; [ ] = another dose, or the depositor's remark. Sampled rows, rich in hits. Any-hit rate of the full collection: about 12%. Unless noted, calls follow the shape of the dose curve; as a rule, active = well fitted curve in the direction sought with a large enough effect; inconclusive = small, poorly fitted or top-dose-only effect, or another doubt; inactive = no such curve, though single readings can be large; an effect the other way counts as inactive or inconclusive.

Screening Cc1onc(-c2ccccc2Cl)c1C(=O)c1ccccc1 returned PI5P4K alpha inh 4, PLK1 PBD inh -7%, JMJD2A Tudor 33%, BAZ2B inh 15% and HP1b binding inh 43%.
For CCN(c1ccccc1)S(=O)(=O)c1ccc(OC)c(NC(=O)C2CC(=O)N(Cc3ccccc3)C2)c1 (stereo not drawn) the results were PI5P4K alpha inh -13, G9a block 56µM*, PLK1 PBD inh -9%, JMJD2A Tudor -33%, BAZ2B inh -27% and HP1b binding inh 21%.
For O=C(NN1C(=O)/C(=C/C=C/c2ccco2)SC1=S)c1ccncc1 the results were PI5P4K alpha inh -79*, G9a block 4µM*, PLK1 PBD inh 4.7µM*, JMJD2A Tudor 14µM*, BAZ2B inh 5.6µM* and HP1b binding inh 13µM*.
COC(=O)C1=C(C)N(c2cc(C)cc(C)c2)/C(=C/c2ccco2)C1=O was read as PI5P4K alpha inh 5, G9a block inconclusive, PLK1 PBD inh -15%, JMJD2A Tudor 79µM*, BAZ2B inh 50µM* and HP1b binding inh -23%.
Screening CCC(=O)N1CCc2cc(Br)cc(S(=O)(=O)CCC(=O)NCc3ccccc3)c21 returned G9a block 5%[59 µM], JMJD2A Tudor -5%, BAZ2B inh 2% and HP1b binding inh 25%.
`COc1ccc(CCC(=O)NCc2ccc3c(c2)CCN3C(=O)c2ccc(C)cc2)cc1` gave G9a block -1%[59 µM], JMJD2A Tudor -24%, BAZ2B inh -4% and HP1b binding inh 26%.
`O=C(CSc1nn(-c2ccccc2)c(=S)s1)Nn1cnnc1` gave PI5P4K alpha inh 15, G9a block -3%[59 µM], PLK1 PBD inh -8%, JMJD2A Tudor -11%, BAZ2B inh -4% and HP1b binding inh 11%.
O=c1[nH]n(-c2ccccc2)c(=O)cc1Cl was read as PI5P4K alpha inh -10, PLK1 PBD inh -2%, JMJD2A Tudor -6% and HP1b binding inh 8%[57 µM].
`Cn1c(=O)c2c(nc(NNC(=O)C(F)(F)F)n2C)n(C)c1=O` gave PI5P4K alpha inh -27, G9a block 6.3µM*, PLK1 PBD inh 6%, JMJD2A Tudor inconclusive, BAZ2B inh inconclusive and HP1b binding inh 37%.
For Cn1c(CNC(=O)c2ccc(F)cc2)nc2ccccc21 the results were PI5P4K alpha inh -9, G9a block 8%, PLK1 PBD inh 27µM*, JMJD2A Tudor inconclusive, BAZ2B inh -4% and HP1b binding inh inconclusive.
For COC(=O)C1=C(C)NC(=O)NC1c1ccc(-c2ccccc2Cl)o1 (stereo not drawn) the results were PI5P4K alpha inh 6, G9a block inconclusive, PLK1 PBD inh 19µM*, JMJD2A Tudor -23%[11.4 µM], BAZ2B inh 11% and HP1b binding inh -10%.
For NC(c1csc(Nc2ccccn2)n1)C1CCCCC1 (stereo not drawn) the results were PI5P4K alpha inh -9 and PLK1 PBD inh -3%.
`CN(C)CCNC(=O)CN1C(=O)CCn2nc(-c3cn(C)c4ccccc34)cc21` gave G9a block -1%[59 µM], JMJD2A Tudor -26%, BAZ2B inh -18% and HP1b binding inh 17%[57 µM].
Screening Cc1nn(CC(=O)N2CCOCC2)c(=O)c2nn(-c3ccccc3)c(C)c12 returned PI5P4K alpha inh 0, G9a block 15%, PLK1 PBD inh 3%, JMJD2A Tudor -1%, BAZ2B inh -17% and HP1b binding inh 26%.
Screening Cc1c(C(=O)NC2CCN(Cc3ccccc3)C2)oc2ccc(Br)cc12 (stereo not drawn) returned PI5P4K alpha inh 6, G9a block 35µM*, PLK1 PBD inh 5%, JMJD2A Tudor inconclusive, BAZ2B inh inconclusive and HP1b binding inh 2%.
CC(C)NC(=O)CC1Nc2c3ccccc3nc(=S)n2C1=O (stereo not drawn) was read as PI5P4K alpha inh 5, G9a block 17%[2.33 µM], PLK1 PBD inh -3%, JMJD2A Tudor -2%, BAZ2B inh -1% and HP1b binding inh 54%.
For Cc1ccc2cc(C(=O)O)c(C)nc2c1 the results were PI5P4K alpha inh -8, G9a block 50µM*, PLK1 PBD inh 1%, JMJD2A Tudor -7%, BAZ2B inh inconclusive and HP1b binding inh 33%.
`CN(C)c1ccc(C(CNC(=O)c2ccccc2Cl)N2CCc3ccccc32)cc1` (stereo not drawn) gave G9a block 14µM*, JMJD2A Tudor 18µM*, BAZ2B inh 13µM* and HP1b binding inh inconclusive.
Screening O=C(COC(=O)c1cnccn1)N=c1sccn1Cc1ccccc1Cl returned PI5P4K alpha inh 9, G9a block 56µM*, PLK1 PBD inh -6%, JMJD2A Tudor -18%, BAZ2B inh 0% and HP1b binding inh 14%.
`CSc1nsc(SCC(=O)Nc2ccc(Cl)c(C(=O)O)c2)n1` gave PI5P4K alpha inh -17, G9a block 50µM*, PLK1 PBD inh -17%, JMJD2A Tudor -4%, BAZ2B inh -12% and HP1b binding inh 5%.
`Cc1cccc(NC(=S)N/N=C(\c2ccccc2)C(C)C)c1` gave PI5P4K alpha inh -1, PLK1 PBD inh -11%, JMJD2A Tudor -28%, BAZ2B inh -36% and HP1b binding inh -7%.
`O=C(N/N=C1\NC(=O)C(CO)(CO)S1)c1ccccc1` gave PI5P4K alpha inh 4, G9a block 16%[59 µM], PLK1 PBD inh 0%, JMJD2A Tudor inconclusive, BAZ2B inh -14% and HP1b binding inh 25%.
CCOc1ccccc1NC(=S)N1CCN(c2ccc(O)cc2)CC1 was read as PI5P4K alpha inh 1, G9a block 35µM*, PLK1 PBD inh -4%, JMJD2A Tudor inconclusive, BAZ2B inh -14% and HP1b binding inh -11%.
For CC(=O)/C(=N/Nc1ccccc1[N+](=O)[O-])N1CCCc2ccccc21 the results were PI5P4K alpha inh 25, G9a block 5µM*, PLK1 PBD inh -1%, JMJD2A Tudor 11µM*, BAZ2B inh 5.6µM* and HP1b binding inh 7.9µM*.
CC(=O)Nc1ccc(NC(=O)CC2Sc3ccccc3NC2=O)cc1 (stereo not drawn) was read as G9a block inconclusive, JMJD2A Tudor 6%, BAZ2B inh -12% and HP1b binding inh 55%.
For O=C(N/N=C/c1cn(Cc2cccc(F)c2)c2ccccc12)c1cc(O)cc(O)c1 the results were PI5P4K alpha inh -104*, PLK1 PBD inh 19µM*, JMJD2A Tudor 7.1µM*, BAZ2B inh 6.3µM* and HP1b binding inh 11µM*.
Screening Cc1noc(C)c1-c1nc(N(C)Cc2ccco2)c2ccccc2n1 returned G9a block -31%[0.501 µM].
For c1csc(-c2nc3ccccc3s2)c1 the results were PI5P4K alpha inh -5, G9a block 20µM*, PLK1 PBD inh inconclusive, JMJD2A Tudor 9%, BAZ2B inh 45% and HP1b binding inh 29%.
